Source: PubChem BioAssay (NCI)
About 83,000 compounds went through this panel and 20% of them were active in at least one assay; those are over-represented in the sample as a whole.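 Values shown are percent growth following 48 h exposure of cells in 96-well plates to a single concentration of compound; below 10 was considered active.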 The source made the active and inactive calls.

Experiments:
Assay in all cases: NCI-60 one-dose screen, 48 h (100 = growth as untreated, 0 = no growth, -100 = all killed)
Conditions in all cases: 10 µM unless noted
NCI-H23 lung = system: NCI-H23 lung
NCI-H226 lung = system: NCI-H226 lung
NCI-H322M lung = system: NCI-H322M lung
HOP-62 NSCLC = system: HOP-62 NSCLC
NCI-H460 lung = system: NCI-H460 lung
HOP-92 NSCLC = system: HOP-92 NSCLC
NCI-H522 lung = system: NCI-H522 lung
A549/ATCC NSCLC = system: A549/ATCC NSCLC
786-0 renal = system: 786-0 renal
DU-145 prostate = system: DU-145 prostate
K-562 leukemia = system: K-562 leukemia
MALME-3M melanoma = system: MALME-3M melanoma
MDA-MB-231 breast = system: MDA-MB-231 breast
RXF 393 renal = system: RXF 393 renal
SF-268 CNS = system: SF-268 CNS
SF-295 CNS = system: SF-295 CNS
SF-539 CNS = system: SF-539 CNS
UACC-257 melanoma = system: UACC-257 melanoma
M14 melanoma = system: M14 melanoma

Measured: growth

O=S(=O)(Nc1ccsc1-c1nc(-c2ccccc2)no1)c1cc(Cl)cc(Cl)c1
inactive: NCI-H23 lung 94.4% | NCI-H226 lung 98.6% | NCI-H322M lung 95.4% | HOP-62 NSCLC 76.2% | NCI-H460 lung 100% | HOP-92 NSCLC 83.5% | NCI-H522 lung 77.3% | A549/ATCC NSCLC 90% | 786-0 renal 98.5% | DU-145 prostate 101% | K-562 leukemia 105% | MALME-3M melanoma 99.6% | MDA-MB-231 breast 102% | RXF 393 renal 101% | SF-268 CNS 92.8% | SF-295 CNS 98.3% | SF-539 CNS 91.4% | UACC-257 melanoma 85.8% | M14 melanoma 92.1%

CC(=O)Nc1nccs1
inactive: NCI-H23 lung 95% | NCI-H226 lung 100% | NCI-H322M lung 88.2% | HOP-62 NSCLC 95.6% | NCI-H460 lung 98.8% | HOP-92 NSCLC 89.1% | NCI-H522 lung 87% | A549/ATCC NSCLC 99.3% | 786-0 renal 107% | DU-145 prostate 107% | K-562 leukemia 110% | MALME-3M melanoma 76.8% | MDA-MB-231 breast 103% | RXF 393 renal 98.6% | SF-268 CNS 99.9% | SF-295 CNS 101% | SF-539 CNS 97% | UACC-257 melanoma 94.2% | M14 melanoma 112%

COc1cc2c(cc1OC)-c1ccc3cc4c(cc3c1N(CCCN1CCCCC1)C2)OCO4
inactive: NCI-H23 lung 70.4% | NCI-H226 lung 75.8% | NCI-H322M lung 63.6% | HOP-62 NSCLC 56% | NCI-H460 lung 29.1% | HOP-92 NSCLC 23.2% | NCI-H522 lung 41.6% | A549/ATCC NSCLC 49.5% | 786-0 renal 40.1% | DU-145 prostate 51.1% | K-562 leukemia 16.9% | MALME-3M melanoma 76.7% | MDA-MB-231 breast 34.4% | RXF 393 renal 43.8% | SF-268 CNS 44.8% | SF-295 CNS 56.9% | SF-539 CNS 61.7% | UACC-257 melanoma 64.3% | M14 melanoma 54%

N=C(N)c1ccc(-c2ccc(-c3ccc(Cl)cc3Cl)o2)nc1
active: NCI-H460 lung -63.2% | A549/ATCC NSCLC 6.38% | 786-0 renal -22% | K-562 leukemia 1.13% | MDA-MB-231 breast -38% | SF-295 CNS -62.8%
inactive: NCI-H23 lung 78% | NCI-H226 lung 96.9% | NCI-H322M lung 30.7% | HOP-62 NSCLC 29.1% | HOP-92 NSCLC 77.4% | NCI-H522 lung 30% | DU-145 prostate 24.1% | MALME-3M melanoma 90% | RXF 393 renal 64.4% | SF-268 CNS 80.1% | SF-539 CNS 42.6% | UACC-257 melanoma 91.4% | M14 melanoma 70.2%

O=C1C(Cl)C(c2ccccc2Cl)N1n1cnnc1 (configuration not stated)
inactive: NCI-H23 lung 101% | NCI-H226 lung 102% | NCI-H322M lung 93.5% | HOP-62 NSCLC 73.5% | NCI-H460 lung 101% | HOP-92 NSCLC 91.1% | NCI-H522 lung 92.9% | A549/ATCC NSCLC 91.1% | 786-0 renal 97.1% | DU-145 prostate 104% | K-562 leukemia 102% | MALME-3M melanoma 95.6% | MDA-MB-231 breast 94.8% | RXF 393 renal 98.6% | SF-268 CNS 102% | SF-295 CNS 100% | SF-539 CNS 85.3% | UACC-257 melanoma 91.5% | M14 melanoma 93.1%

N=C(N)c1ccc(-c2ccc(-c3ccc(Cl)cc3Cl)o2)cc1
inactive: NCI-H226 lung 93.7% | HOP-92 NSCLC 45.3% | MALME-3M melanoma 17.4% | RXF 393 renal 32.1% | SF-268 CNS 47.3% | UACC-257 melanoma 90.9%
active: NCI-H23 lung 3.61% | NCI-H322M lung -53.9% | HOP-62 NSCLC -12.1% | NCI-H460 lung -65.7% | NCI-H522 lung 1.99% | A549/ATCC NSCLC -46.5% | 786-0 renal -86% | DU-145 prostate -17.9% | K-562 leukemia -12.9% | MDA-MB-231 breast -69.7% | SF-295 CNS -77.1% | SF-539 CNS -61.7% | M14 melanoma 8.85%

CS(=O)(=O)c1ccc(-c2[nH]c3ccc(F)cc3c2/C=N/O)cc1
inactive: NCI-H23 lung 94.3% | NCI-H226 lung 92.8% | NCI-H322M lung 90.1% | HOP-62 NSCLC 80.7% | NCI-H460 lung 105% | HOP-92 NSCLC 87.6% | NCI-H522 lung 82% | A549/ATCC NSCLC 82% | 786-0 renal 95.8% | DU-145 prostate 97.2% | K-562 leukemia 89.4% | MALME-3M melanoma 105% | MDA-MB-231 breast 89.2% | RXF 393 renal 104% | SF-268 CNS 93% | SF-295 CNS 100% | SF-539 CNS 88.8% | UACC-257 melanoma 86.7% | M14 melanoma 96.6%

Cc1nn(Cc2ccccc2)cc1C(=O)Nc1sc2c(c1C(N)=O)CCC(=O)C2
inactive: NCI-H23 lung 12.6% | NCI-H226 lung 71.9% | NCI-H322M lung 96.2% | HOP-62 NSCLC 84.6% | NCI-H460 lung 86% | HOP-92 NSCLC 31.2% | A549/ATCC NSCLC 84.7% | 786-0 renal 70.1% | DU-145 prostate 67.6% | K-562 leukemia 10.5% | MALME-3M melanoma 27.6% | MDA-MB-231 breast 25% | RXF 393 renal 31.4% | SF-268 CNS 20.5% | SF-295 CNS 79.7% | UACC-257 melanoma 70.7% | M14 melanoma 16.7%
active: NCI-H522 lung -3.17% | SF-539 CNS 9.16%
